Active and inactive are the calls of the source. The calls were made as follows: active = hit-call score of the fitted dose curve at least 0.9, where 1 is the maximum; inactive = score below 0.9.
Assay: ATG_Sox_CIS: Attagene CIS-FACTORIAL HepG2 Assay for human SRY-box transcription factor (SOX) (AID 2282960)
Settings: HepG2 Attagene cis-factorial SOX reporter, mRNA; actives raise or lower the signal
Experimental: ATG_CIS is a cell-based, multiplexed-readout assay that uses HepG2, a human liver cell line, with measurements taken at 24 hours after chemical dosing in a 24-well plate.ATG_Sox_CIS is one of 52 assay component(s) measured or calculated from the ATG_CIS assay. It is designed to make measurements of mRNA induction, a form of inducible reporter, as detected with fluorescence intensity signals by Reverse transcription polymerase chain reaction (RT-PCR) and Capillary electrophoresis technology.Data from the assay component ATG_Sox_CIS was analyzed into 1 assay endpoint. This assay endpoint, ATG_Sox_CIS, was analyzed with bidirectional fitting relative to DMSO as the negative control and baseline of activity. Using a type of inducible reporter, measures of mRNA for gain or loss-of-signal activity can be used to understand the reporter gene at the transcription factor-level as they relate to the gene SOX1. Furthermore, this assay endpoint can be referred to as a primary readout, because this assay has produced multiple assay endpoints where this one serves a reporter gene function. To generalize the intended target to other relatable targets, this assay endpoint is annotated to the dna binding intended target family, where the subfamily is HMG box protein.
Human liver HepG2 cells are transiently transfected with multiple reporter transcription units (MRTUs) in 6-well plates using FuGene 6 reagent (Roche; 3 ml FuGene/1 mg DNA). The MRTU constructs are regulated by a cis-regulating element (promoter). […] A major difference between the CIS and TRANS system is that in CIS activities of endogenous TFs are measured, whereas the TRANS assay evaluates changes in activities of exogenous, chimeric NR-Gal4 proteins. […] At the end of 24 hour incubation, total RNA was isolated using TriZol reagent (Invitrogen). The isolated RNA is then reverse-transcribed using oligo(dT) primer and Mo-MLV reverse transcriptase (Invitrogen) with DNAse I (Ambion) treatment for 30 min. The one-tenth of the produced cDNA was amplified by PCR using Taq DNA polymerase (Invitrogen) and two reporter sequence-specific primers. The PCR products were fluorescently labeled by primer extension with 6-arboxyfluorescein (6-FAM) 5'-labeled reporter sequence-specific primer (2 min at 95 C, 20 s at 68 C and 10 min at 72 C) and these products were digested with 5U of HpaI (New England Biolabs) for 2h at 37 C. The fragments were purified using Qiaquick PCR columns (Qiagen), analyzed on an ABI 3130xL genetic analyzer (Applied Biosystems) with peak positions identified by using a set of X-rhodamine (ROX)-labeled MapMarker1000 molecular weight standards (BioVentures). The raw capillary electrophoresis data was processed using Attagraph software (Attagene).

SMILES | outcome | AC50
COc1ccccc1N | inactive | 
O=C(Cl)OCCOCCOC(=O)Cl | inactive | 
CCOC(=O)CCN(SN(C)C(=O)Oc1cccc2c1OC(C)(C)C2)C(C)C | inactive | 
N#CCC#N | inactive | 
O=C(N[C@H]1CN2CCC1CC2)c1ccc2c(c1)OCCO2 | inactive | 
O=C(O)c1cc(I)cc(I)c1I | inactive | 
CC(C)(COCC1CO1)COCC1CO1 (stereo not given) | inactive | 
OCCN(CCO)CCO | inactive | 
Nc1cccnc1 | inactive | 
CC(C)[C@H](C(=O)OC(C#N)c1cccc(Oc2ccccc2)c1)c1ccc(OC(F)F)cc1 (stereo not given in full) | inactive | 
NNCCO | inactive | 
O=NN1CCOCC1 | inactive | 
O=C(CBr)c1ccc(O)cc1 | inactive | 
Cc1cccc(OP(=O)(Oc2cccc(C)c2)Oc2cccc(C)c2)c1 | inactive | 
CNC(=O)CSP(=O)(OC)OC | inactive | 
Nc1nc(=S)[nH][nH]1 | inactive | 
C=CC(=O)NC(C)(C)CC(C)=O | inactive | 
CCCCC(CC)COC(=O)Cl (stereo not given) | inactive | 
Cc1cc(Cl)ccc1N | inactive | 
Oc1ccc(Cc2ccc(O)cc2)cc1 | inactive | 

SMILES | outcome | AC50
Cc1ccccc1OP(=O)(Oc1ccccc1)Oc1ccccc1 | inactive | 
O=[N+]([O-])c1ccc(Cl)c([N+](=O)[O-])c1 | inactive | 
C=CC(=O)OCC(COC(=O)C=C)(COC(=O)C=C)COC(=O)C=C | inactive | 
Cc1cc(Cl)ccc1OCCCC(=O)O | inactive | 
O=C(NC(=O)c1c(F)cccc1F)Nc1cc(Cl)c(Oc2ncc(C(F)(F)F)cc2Cl)c(Cl)c1 | inactive | 
CC(C)[C@@H](Nc1ccc(C(F)(F)F)cc1Cl)C(=O)OC(C#N)c1cccc(Oc2ccccc2)c1 (stereo not given in full) | inactive | 
CCCCC(CC)C(=O)Cl (stereo not given) | inactive | 
O=C(Cc1ccccc1)OCCc1ccccc1 | inactive | 
COc1ccc([N+](=O)[O-])cc1O | inactive | 
c1cc[c]([Sb]([c]2ccccc2)[c]2ccccc2)cc1 | inactive | 
Nc1ccc(N)cc1 | inactive | 
OC(Cc1ccccc1Cl)(Cn1cncn1)C1(Cl)CC1 (stereo not given) | inactive | 
Cc1cc(SCc2sc(-c3ccc(C(F)(F)F)c(F)c3)nc2C)ccc1OCC(=O)O | inactive | 
CC(C)(C1CCC(O)CC1)C1CCC(O)CC1 (stereo not given) | inactive | 
Brc1ccc(Oc2c(Br)cc(Br)cc2Br)c(Br)c1 | inactive | 
COP(=S)(OC)Oc1cc(Cl)c(I)cc1Cl |  | 33.4 µM (active)
Cc1cc(Cl)ccc1O | inactive | 
OC[P+](CO)(CO)CO | inactive | 
CC1(C)[C@H](/C=C2\CCSC2=O)[C@@H]1C(=O)OCc1coc(Cc2ccccc2)c1 | inactive | 
OC(Cc1ccccc1Cl)(Cn1[nH]cnc1=S)C1(Cl)CC1 (stereo not given) |  | 145 µM (active)

Source: PubChem BioAssay (EPA / NIEHS)
